Values joined by “and” are separate entries in the source; they are usually repeats but may differ in a detail not shown here. Equal entries are not always repeated. Inconclusive results are not listed. Where a structure was tested more than once in an assay, its records may differ in their call. Active and inactive are the calls of the source. Unless noted, calls come from the whole dose curve; as a rule, active = well fitted curve in the direction sought with a large enough effect in the repeat runs; inconclusive = weak or mixed curves; inactive = no such curve, though single readings can be large; an effect the other way counts as inactive or inconclusive.
Legend:
[1] = qHTS assay to identify small molecule antagonists of the estrogen related receptor (ERR) signaling pathway from Tox21 library - cell viability counter screen (AID 1224834); note: nearly all actives have a fitted effect of over 30% in size
Method in brief: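 Counter screen run in ERR cells (2,000 cells/well): cells pre-incubated 6 h, then treated with compounds for 17.5 h at 37 C. Fluorescence was read 30 min after CellTiter-Fluor addition.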

[2] = target: Luciferin 4-monooxygenase (Photinus pyralis) (UniProt P08659); test: qHTS assay to identify small molecule inhibitors of firefly luciferase (AID 1224835); note: nearly all actives have a fitted effect of over 25% in size; note: potency is the fitted concentration of half-maximal effect
Method in brief: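 Quantitative HTS format; KM concentrations of both substrates. Purified P. pyralis FLuc activity quantified from luminescence images.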

[3] = qHTS assay to identify small molecule agonists of the constitutive androstane receptor (CAR) signaling pathway - cell viability counter screen (AID 1224836); note: nearly all actives have a fitted effect of over 45% in size
Method in brief: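 23 h treatment, 37 C, 5% CO2. Cell line: HepG2 stably expressing hCAR with a CYP2B6-2.2kb construct. Co-treatment: PK11195, 0.75 uM final. Read-out: CellTiter-Fluor fluorescence intensity.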

[4] = qHTS assay to identify small molecule antagonists of the constitutive androstane receptor (CAR) signaling pathway - cell viability counter screen (AID 1224837); note: nearly all actives have a fitted effect of over 45% in size
Method in brief: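 CITCO at 50 nM final was added alongside compounds (15 concentrations) to double-stable hCAR/CYP2B6-2.2kb HepG2 cells. Following 23 hr at 37 C, cell viability was quantified by CellTiter-Fluor fluorescence intensity.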

[5] = qHTS assay to identify small molecule antagonists of the estrogen related receptor signaling pathway with the pleiotropic PPARgamma coactivator (PGC) from Tox21 10K library - cell viability counter screen (AID 1224840; active = well fitted cell-killing curve with a large enough effect in the repeat runs, not every such curve was filed as active; note: nearly all actives have a fitted effect of over 40% in size)
Method in brief: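 Readout: fluorescence intensity from CellTiter-Fluor after 30 min at 37 C/5% CO2. Preceded by 17.5 h treatment of PGC/ERR cells with DMSO-dissolved compounds, added 6 h post-seeding.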

[6] = qHTS assay to identify small molecule antagonists of the estrogen related receptor signaling pathway with the pleiotropic PPARgamma coactivator (PGC) from Tox21 10K library (AID 1224841; call rule not given here; note: actives are mostly falling curves and most rising ones were filed inactive; nearly all actives have a fitted effect of over 50% in size)
Method in brief: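 One-Glo luminescence, measured after half an hour at room temperature, quantified reporter output of PGC/ERR cells. These had been plated at 2,000 per well, incubated 6 h, dosed with compounds in DMSO, then kept 18 h at 37 C.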

[7] = qHTS assay to identify small molecule agonists of the estrogen related receptor signaling pathway with the pleiotropic PPARgamma coactivator (PGC) from Tox21 10K library (AID 1224842); note: nearly all actives have a fitted effect of over 15% in size
Method in brief: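 PGC/ERR reporter cells (NTP line) were seeded 2,000 per well, rested 6 h at 37 C/5% CO2, then pin-dosed with compounds in DMSO for 18 h at 37 C; luciferase read by One-Glo luminescence after 30 min at room temperature.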

[8] = target: Thyrotropin receptor (Homo sapiens) (UniProt P16473); test: qHTS assay to identify small molecule agonists of the thyroid stimulating hormone receptor (TSHR) signaling pathway (AID 1224843; calls by dose curve; note: nearly all actives have a fitted effect of over 45% in size)
Method in brief: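 Using 15 concentrations per compound in triplicate, cAMP production was monitored in TSHR-HEK293 cells after 30 min compound incubation at RT; HTRF reagents followed, with fluorescence intensity recorded after 1 h.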

[9] = qHTS assay to identify small molecule agonists of the hypoxia (HIF-1) signaling pathway - cell viability counter screen (AID 1224844; calls by dose curve; note: nearly all actives have a fitted effect of over 50% in size)
Method in brief: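 In this counter screen, HRE-bla ME-180 cell viability after 17 hrs of compound exposure at 37C was read by CellTiter-Glo luminescence, multiplexed with the beta-lactamase reporter measurement.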

[10] = qHTS assay to identify small molecule agonists of H2AX (AID 1224845; active = well fitted activation curve with a large enough effect in the signal ratio in the repeat runs, not every such curve was filed as active; the % refers to the signal ratio)
Method in brief: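 Wild-type CHO-K1 cells plated overnight, then exposed 3 hr at 37C to compounds at 15 concentrations (0.76% DMSO). Lysed, then HTRF anti-pH2AX(S139)-cryptate/anti-H2AX-d2 detection after 24 hr at room temperature; emissions 665 and 620 nm.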

[11] = qHTS assay to identify small molecule agonists of the hypoxia (HIF-1) signaling pathway (AID 1224846; active = well fitted activation curve with a large enough effect in the signal ratio in the repeat runs, not every such curve was filed as active; the % refers to the signal ratio)
Method in brief: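 ME-180 HRE-bla reporter cells; compounds in DMSO, 17 h at 37C; read-out beta-lactamase via CCF4-AM FRET.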

[12] = qHTS RealTime-Glo MT Cell Viability Assay in HepG2 cells - 24 hour (AID 1224867); note: nearly all actives have a fitted effect of over 50% in size
Method in brief: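 Cell number in HepG2 cultures estimated from NanoLuc luminescence generated by metabolic reduction of a prosubstrate by living cells. The homogeneous, nonlytic format allowed repeated reads at 0, 8, 16, 24, 32 and 40 h of compound exposure.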

[13] = qHTS RealTime-Glo MT Cell Viability Assay in HEK293 cells - 32 hour (AID 1224868); note: nearly all actives have a fitted effect of over 50% in size; note: potency is the fitted concentration of half-maximal effect
Method in brief: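 Homogeneous bioluminescent viability format in HEK293 cells (600 cells/well). Following 5 h at 37 C/5% CO2, 23 nL compound was pintooled; the signal was measured repeatedly during 40 h incubation.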

[14] = qHTS assay to identify small molecule agonists of H2AX - cell viability counter screen (AID 1224847; calls by dose curve; note: top concentration of the series differs between compounds; nearly all actives have a fitted effect of over 30% in size)
Method in brief: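 Compounds tested at 15 concentrations were incubated 3 hr at 37C with wild-type CHO-K1 cells; cellular ATP-based luminescence (CellTiter-Glo) indicated viability.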

[15] = qHTS assay to identify small molecule agonists of the estrogen related receptor (ERR) signaling pathway from Tox21 library (AID 1224849; calls by dose curve; note: nearly all actives have a fitted effect of over 15% in size); conditions: ERR reporter cell line, ONE-Glo luciferase, 18 h; at 42.5 µM (top of the series)
Method in brief: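 Luciferase activity in ERR pathway reporter cells served as the agonist readout; exposure lasted 18 h at 37 C, with ONE-Glo detection after 30 min at room temperature.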

[16] = A CellTox Green Cytotoxicity Assay to monitor cytotoxicity in HEK293 cells - 0 hour (AID 1224869); note: nearly all actives have a fitted effect of over 50% in size
Method in brief: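 Real-time, in one plate: 600 HEK293 cells/well with dead-cell DNA dye, pinned compound after 5 h, 37 C incubation over 40 h; viable cells give no appreciable fluorescence.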

[17] = target: Nuclear receptor subfamily 1 group I member 3 (Homo sapiens) (UniProt Q14994); test: qHTS assay to identify small molecule antagonists of the constitutive androstane receptor (CAR) signaling pathway (AID 1224838); note: nearly all actives have a fitted effect of over 40% in size
Method in brief: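 Inhibition of CITCO-driven (50 nM final) CYP2B6 reporter expression is measured in HepG2 cells stably carrying hCAR. Fifteen compound concentrations are applied for 24 h at 37 C, followed by luciferase luminescence.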

[18] = target: Nuclear receptor subfamily 1 group I member 3 (Homo sapiens) (UniProt Q14994); test: qHTS assay to identify small molecule agonists of the constitutive androstane receptor (CAR) signaling pathway (AID 1224839); note: nearly all actives have a fitted effect of over 15% in size
Method in brief: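 Compounds tested at 15 concentrations on HepG2 cells stably harbouring hCAR and CYP2B6-2.2kb reporter constructs, co-treated with PK11195 (0.75 uM final), 24 h at 37 C; luminescent reporter signal quantified.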

[19] = qHTS assay to identify small molecule antagonists of the estrogen related receptor (ERR) signaling pathway from Tox21 library (AID 1224848); note: nearly all actives have a fitted effect of over 50% in size
Method in brief: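 Tox21 10K compounds in DMSO tested for ERR pathway antagonism in NTP's ERR cell line; 18 h, 37 C exposure; ONE-Glo luminescence.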
% is set by controls: 0 for no effect and ±100 for the full control effect.

Chain of Nuclear receptor subfamily 1 group I member 3 (Homo sapiens) (Q14994 whole entry, looked up): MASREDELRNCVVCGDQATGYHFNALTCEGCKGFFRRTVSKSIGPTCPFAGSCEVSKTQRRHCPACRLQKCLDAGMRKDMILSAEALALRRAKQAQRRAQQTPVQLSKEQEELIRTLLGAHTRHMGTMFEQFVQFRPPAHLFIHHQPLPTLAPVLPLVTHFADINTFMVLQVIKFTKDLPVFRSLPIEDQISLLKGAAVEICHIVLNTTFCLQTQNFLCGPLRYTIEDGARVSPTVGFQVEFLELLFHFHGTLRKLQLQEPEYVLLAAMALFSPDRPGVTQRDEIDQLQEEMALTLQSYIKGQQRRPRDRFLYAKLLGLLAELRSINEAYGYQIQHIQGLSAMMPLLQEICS
Chain of Thyrotropin receptor (Homo sapiens) (P16473 whole entry, looked up): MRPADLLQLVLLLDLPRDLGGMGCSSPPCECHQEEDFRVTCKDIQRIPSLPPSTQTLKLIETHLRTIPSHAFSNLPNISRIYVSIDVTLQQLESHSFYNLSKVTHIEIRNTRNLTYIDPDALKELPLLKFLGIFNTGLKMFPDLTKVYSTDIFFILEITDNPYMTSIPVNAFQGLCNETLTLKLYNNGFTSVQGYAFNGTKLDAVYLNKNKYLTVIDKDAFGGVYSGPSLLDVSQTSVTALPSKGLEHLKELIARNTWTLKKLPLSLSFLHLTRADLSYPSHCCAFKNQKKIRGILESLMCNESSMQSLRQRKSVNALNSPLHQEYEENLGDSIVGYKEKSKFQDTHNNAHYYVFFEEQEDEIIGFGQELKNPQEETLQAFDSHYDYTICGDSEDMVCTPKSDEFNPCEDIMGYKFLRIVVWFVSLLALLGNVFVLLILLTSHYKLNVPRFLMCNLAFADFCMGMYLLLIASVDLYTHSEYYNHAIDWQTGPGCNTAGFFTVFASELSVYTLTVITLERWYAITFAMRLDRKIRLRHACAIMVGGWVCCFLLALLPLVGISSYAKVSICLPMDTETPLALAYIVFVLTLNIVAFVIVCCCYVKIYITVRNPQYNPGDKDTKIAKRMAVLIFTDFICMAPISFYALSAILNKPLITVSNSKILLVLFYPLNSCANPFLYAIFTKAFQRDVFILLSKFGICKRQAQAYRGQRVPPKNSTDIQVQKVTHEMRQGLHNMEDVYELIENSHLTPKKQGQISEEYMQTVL
Chain of Luciferin 4-monooxygenase (Photinus pyralis) (P08659 whole entry, looked up): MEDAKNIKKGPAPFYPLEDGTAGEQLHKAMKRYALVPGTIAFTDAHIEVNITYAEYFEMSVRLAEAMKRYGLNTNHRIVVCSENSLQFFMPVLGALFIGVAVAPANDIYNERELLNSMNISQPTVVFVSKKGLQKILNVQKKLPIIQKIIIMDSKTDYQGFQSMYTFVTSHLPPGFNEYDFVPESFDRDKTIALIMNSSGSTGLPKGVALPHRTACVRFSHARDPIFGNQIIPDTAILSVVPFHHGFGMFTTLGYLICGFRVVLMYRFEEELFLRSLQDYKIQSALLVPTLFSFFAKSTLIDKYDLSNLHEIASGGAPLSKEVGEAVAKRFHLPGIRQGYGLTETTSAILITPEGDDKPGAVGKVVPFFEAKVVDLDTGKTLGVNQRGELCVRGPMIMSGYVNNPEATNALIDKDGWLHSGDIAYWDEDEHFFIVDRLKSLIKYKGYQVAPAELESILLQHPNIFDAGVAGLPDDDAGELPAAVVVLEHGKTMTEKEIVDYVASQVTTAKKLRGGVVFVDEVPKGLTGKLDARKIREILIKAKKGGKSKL

OC[C@@H](O)[C@@H](O)[C@H](O)[C@@H](O)CO
inactive: Potency [1] | Potency [2] | Potency [3] | Potency [4] | Potency [5] | Potency [6] | Potency [7] | Potency [8] | Potency [9] | Potency [10] | outcome [11] | Potency [12] | Potency [13]

OC[C@@H](O)[C@H](O)[C@H](O)[C@@H](O)CO
inactive: Potency [1] | Potency [2] | Potency [3] | Potency [4] | Potency [5] | Potency [6] | Potency [7] | Potency [8] | Potency [9] | Potency [10] | outcome [11] | Potency [14] | activity change, positive = activation [15] 4.66% and 4.1% | Potency [12] | Potency [13] | Potency [16]

ClC1=C(Cl)C(Cl)(Cl)C(Cl)=C1Cl
inactive: Potency [1] | Potency [2] | Potency [3] | Potency [4] | Potency [17] | Potency [18] | Potency [5] | Potency [6] | Potency [7] | Potency [8] | Potency [10] | Potency [12] | Potency [16]
active: Potency [13] 39.1 µM

C=C(C)C(=O)OCCCCCCCCCCCC
inactive: Potency [1] | Potency [2] | Potency [3] | Potency [4] | Potency [17] | Potency [18] | Potency [5] | Potency [6] | Potency [7] | Potency [8] | Potency [10] | outcome [11] | Potency [14] | Potency [12] | Potency [13] | Potency [16]

Cc1cc(=O)[nH]c(C(C)C)n1
inactive: Potency [1] | Potency [2] | Potency [3] | Potency [4] | Potency [17] | Potency [18] | Potency [5] | Potency [6] | Potency [7] | Potency [8] | Potency [9] | Potency [10] | outcome [11] | Potency [14] | Potency [19] | Potency [12] | Potency [13] | Potency [16]

NS(=O)(=O)c1cc2c(cc1Cl)NC=NS2(=O)=O
inactive: Potency [1] | Potency [2] | Potency [3] | Potency [4] | Potency [17] | Potency [5] | Potency [8] | Potency [9] | Potency [10] | outcome [11] | Potency [13]

CCOC(=O)C1OC1c1ccccc1 (stereo unspecified)
inactive: Potency [1] | Potency [2] | Potency [3] | Potency [4] | Potency [17] | Potency [18] | Potency [5] | Potency [9] | Potency [10] | outcome [11] | Potency [14] | Potency [16]

CCCCCC/C=C/CCCCCCCC(=O)O
inactive: Potency [1] | Potency [3] | Potency [4] | Potency [17] | Potency [18] | Potency [5] | Potency [8] | Potency [9] | Potency [10] | outcome [11] | Potency [14] | Potency [13] | Potency [16]
inactive and 71 µM (active): Potency [2]

CCCCCCCCCCCCOCC1CO1 (stereo unspecified)
inactive: Potency [1] | Potency [2] | Potency [3] | Potency [4] | Potency [17] | Potency [18] | Potency [5] | Potency [6] | Potency [7] | Potency [8] | Potency [10] | outcome [11] | Potency [14] | Potency [19] | Potency [12] | Potency [13] | Potency [16]

— PubChem BioAssay (Tox21)
